Results on 38 compounds are retold here after PubChem BioAssay (NCATS).

Values joined by “and” are separate entries in the source; they are usually repeats but may differ in a detail not shown here. Equal entries are not always repeated. Active and inactive are the calls of the source.

The conditions of the first experiment: Ebola virus entry assay, reporter ratio channel; AC50: Channel type: primary unless noted; outcome: Channel type: primary unless noted.
As a reminder, the AC50 is the midpoint of the concentration-response curve, whichever way the signal moves. Consider `CCC(=O)O[C@H]1[C@H](O[C@@H]2[C@@H](C)[C@H](O[C@H]3C[C@@](C)(OC)[C@@H](O)[C@H](C)O3)[C@@H](C)C(=O)O[C@H](CC)[C@@](C)(O)[C@H](O)[C@@H](C)C(=O)[C@H](C)C[C@@]2(C)O)O[C@H](C)C[C@@H]1N(C)C`, for which the AC50 is 11.2 µM (active).

Regarding `COc1cccc2c1C(=O)c1c(O)c3c(c(O)c1C2=O)C[C@@](O)(C(=O)CO)C[C@@H]3O[C@H]1C[C@H](N)[C@H](O)[C@H](C)O1`, the AC50 is 14.1 µM (active).

On to `Clc1ccc2c(c1)C(N1CCNCC1)=Nc1ccccc1O2`, for which the AC50 is 10 µM (active).

On to `CO[C@]12CC[C@@]3(C[C@@H]1[C@](C)(O)C(C)(C)C)[C@@H]1Cc4ccc(O)c5c4[C@@]3(CCN1CC1CC1)[C@H]2O5`, for which the AC50 is 3.16 µM (active).

As to `OC(CCN1CCCC1)(c1ccccc1)C1CCCCC1` (configuration not stated), the AC50 was 20 µM (active).

As for `C=C1C[C@@H]2[C@H](CC[C@]3(C)C(=O)CC[C@@H]23)[C@@]2(C)C=CC(=O)C=C12`, the AC50 was 25.1 µM (active).

Regarding `Cc1ccc(-c2cc(C(F)(F)F)nn2-c2ccc(S(N)(=O)=O)cc2)cc1`, the AC50 was 39.8 µM (active).

As for `CN1CCN(C2=Nc3ccccc3Oc3ccc(Cl)cc32)CC1`, the AC50 is 31.6 µM (active).

For `CC(N)C12CC3CC(CC(C3)C1)C2` (configuration not stated), the AC50 was 28.2 µM (active).

As for `O=c1[nH]c2ccccc2n1C1CCN(CCCC(c2ccc(F)cc2)c2ccc(F)cc2)CC1`, the AC50 is 3.98 µM (active).

Regarding `CC1(CN2CCC(n3c(=O)[nH]c4ccccc43)CC2)OCc2ccccc2-n2cccc21` (configuration not stated), the AC50 was 15.8 µM (active).

On to `COc1cc(NC(C)CCCN)c2ncccc2c1` (configuration not stated), for which the AC50 was 3.55 µM (active).

As for `NC(=O)C(c1ccccc1)(c1ccccc1)[C@@H]1CCN(CCc2ccc3c(c2)CCO3)C1`, the AC50 was 31.6 µM (active).

Take `CCN(CC)CCCC(C)Nc1ccnc2cc(Cl)ccc12` (configuration not stated): the AC50 is 1.12 µM (active).

On to `O[C@@H](CNC[C@H](O)[C@H]1CCc2cc(F)ccc2O1)[C@@H]1CCc2cc(F)ccc2O1`, for which the AC50 is 3.55 µM (active).

As for `COc1cc(C(C)=O)ccc1OCCCN1CCC(c2noc3cc(F)ccc23)CC1`, the concentration at half-maximal activity (AC50) was 28.2 µM (active).

Take `CN1CCN(CCCN2c3ccccc3Sc3ccc(Cl)cc32)CC1`: the AC50 is 3.98 µM (active).

For `CNCCC(Oc1ccc(C(F)(F)F)cc1)c1ccccc1` (configuration not stated), the AC50 is 3.55 µM (active).

Consider `CN(C)CC/C=C1\c2ccccc2COc2ccccc21`, for which the AC50 was 14.1 µM (active).

For `COCCCC/C(=N\OCCN)c1ccc(C(F)(F)F)cc1`, the AC50 was 14.1 µM (active).

With `CC(C)NCC(O)COc1ccc(CCOCC2CC2)cc1` (configuration not stated), the AC50 is 11.2 µM (active).

Turning to `CN1CCN(CCCN2c3ccccc3Sc3ccc(C(F)(F)F)cc32)CC1`, the outcome was “inactive [Channel type: confirmation]”.

Consider `COc1cc2nc(N3CCN(C(=O)C4COc5ccccc5O4)CC3)nc(N)c2cc1OC` (configuration not stated), for which the AC50 was 15.8 µM (active).

As to `CCC(=O)C(CC(C)N(C)C)(c1ccccc1)c1ccccc1` (configuration not stated), the half-maximal activity concentration (AC50) was 7.94 µM (active).

For the compound `CCCSc1ccc2nc(NC(=O)OC)[nH]c2c1`, the outcome is “inactive [Channel type: confirmation]”.

For the compound `CCN(CC)C(=S)SSC(=S)N(CC)CC`, the AC50 was 7.94 µM (active) and 22.4 µM (active).

For the compound `CS(=O)(=O)CCNCc1ccc(-c2ccc3ncnc(Nc4ccc(OCc5cccc(F)c5)c(Cl)c4)c3c2)o1`, the AC50 was 3.98 µM (active).

For `CC(CN1c2ccccc2Sc2ccccc21)N(C)C` (configuration not stated), the AC50 was 31.6 µM (active).

For `COc1ccccc1OCCNCC(O)COc1cccc2[nH]c3ccccc3c12` (configuration not stated), the AC50 was 2.24 µM (active).

`Cc1cc2c(C(C)C)c(O)c(O)c(C=O)c2c(O)c1-c1c(C)cc2c(C(C)C)c(O)c(O)c(C=O)c2c1O`: the AC50 was 39.8 µM (active).

Take `CN(C)C(=O)C(CCN1CCC(O)(c2ccc(Cl)cc2)CC1)(c1ccccc1)c1ccccc1`: the AC50 was 2.51 µM (active).

Take `O=C1Cc2cc(CCN3CCN(c4nsc5ccccc45)CC3)c(Cl)cc2N1`: the AC50 was 17.8 µM (active).

In the case of `CCN(CC)CCNC(=O)c1c(C)[nH]c(/C=C2\C(=O)Nc3ccc(F)cc32)c1C`, the outcome was “inactive [Channel type: confirmation]”.

Turning to `CC[C@@H]([C@H](C)O)n1ncn(-c2ccc(N3CCN(c4ccc(OC[C@@H]5CO[C@@](Cn6cncn6)(c6ccc(F)cc6F)C5)cc4)CC3)cc2)c1=O`, the AC50 was 3.98 µM (active).

`COc1cc2nc(N3CCN(C(=O)c4ccco4)CC3)nc(N)c2cc1OC`: the AC50 was 12.6 µM (active).

Regarding `COc1cc2c(N3CCN(C(=O)Nc4ccc(OC(C)C)cc4)CC3)ncnc2cc1OCCCN1CCCCC1`, the AC50 is 10 µM (active).

Take `Cc1ccc(O)c([C@H](CCN(C(C)C)C(C)C)c2ccccc2)c1`: the AC50 is 12.6 µM (active).

Turning to `CC(CN(C)C)CN1c2ccccc2CCc2ccccc21` (configuration not stated), the AC50 is 6.31 µM (active).

For a further experiment the following is noted: Ebola virus entry cell assay, ratio channel.
With `CCC(=O)O[C@H]1[C@H](O[C@@H]2[C@@H](C)[C@H](O[C@H]3C[C@@](C)(OC)[C@@H](O)[C@H](C)O3)[C@@H](C)C(=O)O[C@H](CC)[C@@](C)(O)[C@H](O)[C@@H](C)C(=O)[C@H](C)C[C@@]2(C)O)O[C@H](C)C[C@@H]1N(C)C`, the outcome was inactive.

Regarding `Clc1ccc2c(c1)C(N1CCNCC1)=Nc1ccccc1O2`, the AC50 is 12.6 µM (active).

With `CO[C@]12CC[C@@]3(C[C@@H]1[C@](C)(O)C(C)(C)C)[C@@H]1Cc4ccc(O)c5c4[C@@]3(CCN1CC1CC1)[C@H]2O5`, the outcome was inactive.

Regarding `OC(CCN1CCCC1)(c1ccccc1)C1CCCCC1` (configuration not stated), the AC50 is 20 µM (active).

`C=C1C[C@@H]2[C@H](CC[C@]3(C)C(=O)CC[C@@H]23)[C@@]2(C)C=CC(=O)C=C12`: the AC50 was 15.8 µM (active).

For `Cc1ccc(-c2cc(C(F)(F)F)nn2-c2ccc(S(N)(=O)=O)cc2)cc1`, the half-maximal activity concentration (AC50) was 11.2 µM (active).

For the compound `CN1CCN(C2=Nc3ccccc3Oc3ccc(Cl)cc32)CC1`, the result was inactive.

With `CC(N)C12CC3CC(CC(C3)C1)C2` (configuration not stated), the result was inactive.

With `O=c1[nH]c2ccccc2n1C1CCN(CCCC(c2ccc(F)cc2)c2ccc(F)cc2)CC1`, the AC50 is 7.94 µM (active).

Take `COc1cc(NC(C)CCCN)c2ncccc2c1` (configuration not stated): the result was inactive.

On to `NC(=O)C(c1ccccc1)(c1ccccc1)[C@@H]1CCN(CCc2ccc3c(c2)CCO3)C1`, for which the outcome was inactive.

Consider `CCN(CC)CCCC(C)Nc1ccnc2cc(Cl)ccc12` (configuration not stated), for which the AC50 is 2.82 µM (active).

With `O[C@@H](CNC[C@H](O)[C@H]1CCc2cc(F)ccc2O1)[C@@H]1CCc2cc(F)ccc2O1`, the AC50 was 5.01 µM (active).

As for `COc1cc(C(C)=O)ccc1OCCCN1CCC(c2noc3cc(F)ccc23)CC1`, the outcome was inactive.

Regarding `CN1CCN(CCCN2c3ccccc3Sc3ccc(Cl)cc32)CC1`, the AC50 was 14.1 µM (active).

Consider `CNCCC(Oc1ccc(C(F)(F)F)cc1)c1ccccc1` (configuration not stated), for which the AC50 was 12.6 µM (active).

For `CN(C)CC/C=C1\c2ccccc2COc2ccccc21`, the AC50 is 25.1 µM (active).

On to `COCCCC/C(=N\OCCN)c1ccc(C(F)(F)F)cc1`, for which the result was inactive.

For `CC(C)NCC(O)COc1ccc(CCOCC2CC2)cc1` (configuration not stated), the AC50 was 15.8 µM (active).

For `CN1CCN(CCCN2c3ccccc3Sc3ccc(C(F)(F)F)cc32)CC1`, the AC50 was 3.98 µM (active).

Take `COc1cc2nc(N3CCN(C(=O)C4COc5ccccc5O4)CC3)nc(N)c2cc1OC` (configuration not stated): the outcome was inactive.

For the compound `CCC(=O)C(CC(C)N(C)C)(c1ccccc1)c1ccccc1` (configuration not stated), the AC50 is 15.8 µM (active).

With `CCCSc1ccc2nc(NC(=O)OC)[nH]c2c1`, the AC50 is 8.91 µM (active).

For `CCN(CC)C(=S)SSC(=S)N(CC)CC`, the outcome was inactive.

For the compound `CS(=O)(=O)CCNCc1ccc(-c2ccc3ncnc(Nc4ccc(OCc5cccc(F)c5)c(Cl)c4)c3c2)o1`, the outcome was inactive.

`CC(CN1c2ccccc2Sc2ccccc21)N(C)C` (configuration not stated): the AC50 is 20 µM (active).

As for `COc1ccccc1OCCNCC(O)COc1cccc2[nH]c3ccccc3c12` (configuration not stated), the AC50 is 10 µM (active).

With `CN(C)C(=O)C(CCN1CCC(O)(c2ccc(Cl)cc2)CC1)(c1ccccc1)c1ccccc1`, the AC50 is 11.2 µM (active).

Turning to `O=C1Cc2cc(CCN3CCN(c4nsc5ccccc45)CC3)c(Cl)cc2N1`, the concentration at half-maximal activity (AC50) is 15.8 µM (active).

For `CCN(CC)CCNC(=O)c1c(C)[nH]c(/C=C2\C(=O)Nc3ccc(F)cc32)c1C`, the AC50 was 3.16 µM (active).

Take `CC[C@@H]([C@H](C)O)n1ncn(-c2ccc(N3CCN(c4ccc(OC[C@@H]5CO[C@@](Cn6cncn6)(c6ccc(F)cc6F)C5)cc4)CC3)cc2)c1=O`: the AC50 was 8.91 µM (active).

Consider `COc1cc2nc(N3CCN(C(=O)c4ccco4)CC3)nc(N)c2cc1OC`, for which the AC50 was 12.6 µM (active).

For `Cc1ccc(O)c([C@H](CCN(C(C)C)C(C)C)c2ccccc2)c1`, the AC50 was 11.2 µM (active).

On to `CC(CN(C)C)CN1c2ccccc2CCc2ccccc21` (configuration not stated), for which the AC50 was 14.1 µM (active).
